Experimental data taken from article PMC7862700, “An all-to-all approach to the identification of sequence-specific readers for epigenetic DNA modifications on cytosine”.

Tests used:
Assay in all cases: DAPPL (digital affinity profiling via proximity ligation, sequencing); 10 mM Tris-HCl pH 7.5, 50 mM NaCl, 1 mM DTT, 4% glycerol, room temperature, 30 min; GST-TFs on glutathione beads, 16-mer random dsDNA library, 0.1% formaldehyde crosslink after washing; high values mean tight binding
FLI1 = molecular target: T1, FLI1 (Homo sapiens, UniProt Q01543 1-452); details: protein: recombinant; tags: N-terminal GST; dsDNA, one strand shown
T1 sequence: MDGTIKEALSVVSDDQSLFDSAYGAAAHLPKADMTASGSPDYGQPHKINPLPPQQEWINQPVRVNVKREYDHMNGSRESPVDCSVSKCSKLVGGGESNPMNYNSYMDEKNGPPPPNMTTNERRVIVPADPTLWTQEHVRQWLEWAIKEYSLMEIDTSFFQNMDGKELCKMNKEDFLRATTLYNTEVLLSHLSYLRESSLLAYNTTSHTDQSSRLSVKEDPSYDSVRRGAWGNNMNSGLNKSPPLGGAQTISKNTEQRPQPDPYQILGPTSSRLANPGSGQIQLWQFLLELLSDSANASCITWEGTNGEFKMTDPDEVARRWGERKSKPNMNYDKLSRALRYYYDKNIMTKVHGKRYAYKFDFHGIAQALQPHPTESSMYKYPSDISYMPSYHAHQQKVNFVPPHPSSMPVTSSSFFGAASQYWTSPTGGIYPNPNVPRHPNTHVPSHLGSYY
In short: (§1)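 GST fusions of human transcription factors were expressed in yeast and captured with glutathione beads. Once given DNA barcodes and pooled alongside a tag-only sample, they were incubated for 30 min at room temperature with 200 nmole of a random double-stranded 16-mer DNA library in Tris/NaCl/DTT/glycerol buffer, then washed, crosslinked (0.1% formaldehyde), proximity-ligated, PCR-amplified and sequenced on an Illumina NextSeq500. The binding signal of each hexamer is its read frequency for a factor divided by its frequency for the tag-only sample.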

ELK1 = molecular target: T2, ELK1 (Homo sapiens, UniProt P19419 1-428); details: protein: recombinant; tags: N-terminal GST; dsDNA, one strand shown
T2 sequence: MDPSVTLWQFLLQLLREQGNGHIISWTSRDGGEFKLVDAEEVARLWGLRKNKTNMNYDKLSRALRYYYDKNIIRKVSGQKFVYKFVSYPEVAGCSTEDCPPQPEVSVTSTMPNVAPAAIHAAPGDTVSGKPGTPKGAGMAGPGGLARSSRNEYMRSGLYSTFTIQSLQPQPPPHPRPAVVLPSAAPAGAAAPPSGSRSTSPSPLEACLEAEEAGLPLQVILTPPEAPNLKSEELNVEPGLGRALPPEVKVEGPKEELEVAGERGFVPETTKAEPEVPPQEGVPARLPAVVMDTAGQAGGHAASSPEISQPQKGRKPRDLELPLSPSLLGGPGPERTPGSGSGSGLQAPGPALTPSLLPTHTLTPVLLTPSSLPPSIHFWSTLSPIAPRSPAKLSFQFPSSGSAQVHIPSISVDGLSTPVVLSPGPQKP
In short: as §1

GABPA = molecular target: T3, GABPA (Homo sapiens, UniProt Q06546 1-454); details: protein: recombinant; tags: N-terminal GST; dsDNA, one strand shown
T3 sequence: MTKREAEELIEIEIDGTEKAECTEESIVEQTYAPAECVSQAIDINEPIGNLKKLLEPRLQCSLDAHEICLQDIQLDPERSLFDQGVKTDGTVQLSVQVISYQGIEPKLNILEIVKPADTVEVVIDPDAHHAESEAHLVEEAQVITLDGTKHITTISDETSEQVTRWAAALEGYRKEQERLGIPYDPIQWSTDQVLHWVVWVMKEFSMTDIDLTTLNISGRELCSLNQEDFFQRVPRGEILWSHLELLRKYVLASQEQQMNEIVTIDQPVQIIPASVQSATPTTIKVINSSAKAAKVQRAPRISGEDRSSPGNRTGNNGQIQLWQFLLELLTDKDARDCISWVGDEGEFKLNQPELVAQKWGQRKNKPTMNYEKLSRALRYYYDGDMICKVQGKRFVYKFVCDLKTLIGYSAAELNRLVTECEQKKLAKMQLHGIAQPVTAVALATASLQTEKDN
In short: as §1

ERG = molecular target: T4, ERG (Homo sapiens, UniProt P11308 1-479); details: protein: recombinant; tags: N-terminal GST; dsDNA, one strand shown
T4 sequence: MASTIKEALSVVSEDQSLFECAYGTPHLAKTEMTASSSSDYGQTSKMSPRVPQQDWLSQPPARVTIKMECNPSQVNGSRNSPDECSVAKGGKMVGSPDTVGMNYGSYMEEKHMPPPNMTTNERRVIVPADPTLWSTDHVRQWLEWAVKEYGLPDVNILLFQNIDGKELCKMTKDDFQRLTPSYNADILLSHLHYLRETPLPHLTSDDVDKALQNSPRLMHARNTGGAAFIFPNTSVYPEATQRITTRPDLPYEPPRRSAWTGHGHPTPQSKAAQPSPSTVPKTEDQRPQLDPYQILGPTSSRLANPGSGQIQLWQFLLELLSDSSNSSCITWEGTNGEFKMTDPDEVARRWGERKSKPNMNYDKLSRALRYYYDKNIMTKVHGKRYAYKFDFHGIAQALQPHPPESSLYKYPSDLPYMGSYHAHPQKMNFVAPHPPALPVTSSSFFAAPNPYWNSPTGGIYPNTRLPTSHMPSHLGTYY
In short: as §1

ELF1 = ELF1 (Homo sapiens, UniProt P32519 1-619); details: protein: recombinant; tags: N-terminal GST; dsDNA, one strand shown
In short: as §1

EHF = molecular target: T5, EHF (Homo sapiens, UniProt Q9NZC4 1-300); details: protein: recombinant; tags: N-terminal GST; dsDNA, one strand shown
T5 sequence: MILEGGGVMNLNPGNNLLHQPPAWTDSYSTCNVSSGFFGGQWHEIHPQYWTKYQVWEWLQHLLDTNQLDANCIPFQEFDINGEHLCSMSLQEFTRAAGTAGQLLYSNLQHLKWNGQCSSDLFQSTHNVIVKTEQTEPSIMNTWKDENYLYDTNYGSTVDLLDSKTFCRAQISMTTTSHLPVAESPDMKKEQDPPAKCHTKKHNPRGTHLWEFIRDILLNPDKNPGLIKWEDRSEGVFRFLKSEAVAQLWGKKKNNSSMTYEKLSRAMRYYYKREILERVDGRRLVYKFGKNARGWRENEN
In short: as §1

SPI1 = SPI1 (Homo sapiens, UniProt P17947 1-270); details: protein: recombinant; tags: N-terminal GST; dsDNA, one strand shown
In short: as §1

SPIB = SPIB (Homo sapiens, UniProt Q01892 1-262); details: protein: recombinant; tags: N-terminal GST; dsDNA, one strand shown
In short: as §1

ELK3 = molecular target: T6, ELK3 (Homo sapiens, UniProt P41970 1-407); details: protein: recombinant; tags: N-terminal GST; dsDNA, one strand shown
T6 sequence: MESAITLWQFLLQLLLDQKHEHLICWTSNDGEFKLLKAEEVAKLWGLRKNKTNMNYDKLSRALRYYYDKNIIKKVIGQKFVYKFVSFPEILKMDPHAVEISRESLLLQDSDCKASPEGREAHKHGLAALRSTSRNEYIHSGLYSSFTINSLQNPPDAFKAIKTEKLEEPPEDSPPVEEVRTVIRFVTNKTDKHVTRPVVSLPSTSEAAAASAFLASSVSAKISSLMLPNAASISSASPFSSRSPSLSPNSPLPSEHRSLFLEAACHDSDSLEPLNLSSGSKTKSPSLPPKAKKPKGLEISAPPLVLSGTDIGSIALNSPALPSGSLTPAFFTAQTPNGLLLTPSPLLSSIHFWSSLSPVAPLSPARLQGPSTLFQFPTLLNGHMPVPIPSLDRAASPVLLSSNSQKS
In short: as §1

FEV = molecular target: T7, FEV (Homo sapiens, UniProt Q99581 1-238); details: protein: recombinant; tags: N-terminal GST; dsDNA, one strand shown
T7 sequence: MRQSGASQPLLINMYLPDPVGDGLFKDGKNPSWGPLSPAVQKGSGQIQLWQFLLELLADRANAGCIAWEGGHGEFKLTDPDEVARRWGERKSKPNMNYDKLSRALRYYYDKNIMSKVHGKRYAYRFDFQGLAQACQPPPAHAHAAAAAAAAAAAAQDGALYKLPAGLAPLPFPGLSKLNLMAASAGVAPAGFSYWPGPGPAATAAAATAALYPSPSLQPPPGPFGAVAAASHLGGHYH
In short: as §1

ETV5 = ETV5 (Homo sapiens, UniProt P41161 1-510); details: protein: recombinant; tags: N-terminal GST; dsDNA, one strand shown
In short: as §1

HSF1 = HSF1 (Homo sapiens, UniProt Q00613 1-529); details: protein: recombinant; tags: N-terminal GST; chain copies: 3; dsDNA, one strand shown
In short: as §1

SPIC = molecular target: T8, SPIC (Homo sapiens, UniProt Q8N5J4 1-248); details: protein: recombinant; tags: N-terminal GST; dsDNA, one strand shown
T8 sequence: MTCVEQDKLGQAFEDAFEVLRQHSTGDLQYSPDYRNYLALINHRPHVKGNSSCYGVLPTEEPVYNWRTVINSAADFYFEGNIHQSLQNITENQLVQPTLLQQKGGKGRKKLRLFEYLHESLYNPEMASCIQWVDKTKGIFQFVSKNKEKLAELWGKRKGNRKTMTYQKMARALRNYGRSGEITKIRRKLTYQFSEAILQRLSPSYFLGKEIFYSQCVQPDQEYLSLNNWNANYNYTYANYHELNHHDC
In short: as §1

ELF4 = ELF4 (Homo sapiens, UniProt Q99607 1-663); details: protein: recombinant; tags: N-terminal GST; dsDNA, one strand shown
In short: as §1

ELK4 = molecular target: T9, ELK4 (Homo sapiens, UniProt P28324-2 1-405); details: protein: recombinant; tags: N-terminal GST; dsDNA, one strand shown
T9 sequence: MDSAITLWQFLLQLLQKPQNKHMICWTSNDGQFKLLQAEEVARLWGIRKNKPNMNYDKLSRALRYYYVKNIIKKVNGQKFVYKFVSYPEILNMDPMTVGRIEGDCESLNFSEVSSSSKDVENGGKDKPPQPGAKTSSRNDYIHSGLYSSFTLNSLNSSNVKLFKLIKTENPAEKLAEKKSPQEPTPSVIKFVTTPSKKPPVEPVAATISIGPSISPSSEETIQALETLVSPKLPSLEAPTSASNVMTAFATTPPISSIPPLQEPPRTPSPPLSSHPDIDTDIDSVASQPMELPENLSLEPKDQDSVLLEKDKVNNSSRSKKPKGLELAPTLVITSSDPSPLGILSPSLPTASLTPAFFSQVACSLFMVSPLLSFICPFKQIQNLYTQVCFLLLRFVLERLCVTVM
In short: as §1

ETV2 = molecular target: T10, ETV2 (Homo sapiens, UniProt O00321 1-342); details: protein: recombinant; tags: N-terminal GST; dsDNA, one strand shown
T10 sequence: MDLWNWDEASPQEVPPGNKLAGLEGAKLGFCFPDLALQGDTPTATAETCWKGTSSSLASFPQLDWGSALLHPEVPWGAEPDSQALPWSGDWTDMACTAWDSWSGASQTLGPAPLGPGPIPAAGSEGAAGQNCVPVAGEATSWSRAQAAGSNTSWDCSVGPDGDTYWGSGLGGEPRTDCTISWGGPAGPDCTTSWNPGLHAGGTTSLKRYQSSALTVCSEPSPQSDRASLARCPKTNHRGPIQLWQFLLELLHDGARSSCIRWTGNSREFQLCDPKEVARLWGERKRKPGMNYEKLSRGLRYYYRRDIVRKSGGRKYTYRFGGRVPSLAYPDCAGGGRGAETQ
In short: as §1

ELF3 = molecular target: T11, ELF3 (Homo sapiens, UniProt P78545 1-371); details: protein: recombinant; tags: N-terminal GST; dsDNA, one strand shown
T11 sequence: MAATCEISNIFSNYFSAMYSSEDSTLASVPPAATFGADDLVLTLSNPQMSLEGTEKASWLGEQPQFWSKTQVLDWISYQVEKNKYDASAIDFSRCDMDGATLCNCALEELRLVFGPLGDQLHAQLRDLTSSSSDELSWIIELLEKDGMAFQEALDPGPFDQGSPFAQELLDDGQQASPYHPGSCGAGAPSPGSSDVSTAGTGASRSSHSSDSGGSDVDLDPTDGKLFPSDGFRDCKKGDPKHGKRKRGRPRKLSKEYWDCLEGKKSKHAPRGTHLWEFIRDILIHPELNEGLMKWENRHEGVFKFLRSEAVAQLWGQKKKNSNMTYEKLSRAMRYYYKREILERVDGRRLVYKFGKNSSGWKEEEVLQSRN
In short: as §1

ETV1 = ETV1 (Homo sapiens, UniProt P50549 1-477); details: protein: recombinant; tags: N-terminal GST; dsDNA, one strand shown
In short: as §1

Sequence of SPIB (Q01892 whole entry): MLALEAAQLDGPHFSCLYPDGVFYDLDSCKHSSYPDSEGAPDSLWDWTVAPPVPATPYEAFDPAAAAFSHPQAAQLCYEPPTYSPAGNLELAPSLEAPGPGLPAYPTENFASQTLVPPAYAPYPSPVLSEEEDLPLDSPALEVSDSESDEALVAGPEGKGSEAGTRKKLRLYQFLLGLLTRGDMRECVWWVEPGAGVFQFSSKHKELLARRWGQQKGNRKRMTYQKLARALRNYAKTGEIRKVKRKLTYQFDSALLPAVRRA
Sequence of HSF1 (Q00613 whole entry): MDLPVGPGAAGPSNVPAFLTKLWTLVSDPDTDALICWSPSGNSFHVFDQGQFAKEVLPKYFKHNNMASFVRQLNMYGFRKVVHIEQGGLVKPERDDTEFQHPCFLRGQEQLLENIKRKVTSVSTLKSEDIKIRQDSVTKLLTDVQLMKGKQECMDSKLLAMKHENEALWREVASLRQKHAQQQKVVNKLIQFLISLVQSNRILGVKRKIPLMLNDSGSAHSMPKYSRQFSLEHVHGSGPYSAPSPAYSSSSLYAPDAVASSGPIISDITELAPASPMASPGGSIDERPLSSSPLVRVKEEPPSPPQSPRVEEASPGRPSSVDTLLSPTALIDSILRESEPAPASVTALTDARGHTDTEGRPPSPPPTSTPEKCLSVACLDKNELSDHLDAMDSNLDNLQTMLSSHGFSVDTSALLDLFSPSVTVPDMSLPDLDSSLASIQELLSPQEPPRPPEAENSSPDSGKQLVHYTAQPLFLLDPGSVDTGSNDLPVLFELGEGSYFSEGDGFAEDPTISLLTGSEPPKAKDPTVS
Sequence of ETV5 (P41161 whole entry): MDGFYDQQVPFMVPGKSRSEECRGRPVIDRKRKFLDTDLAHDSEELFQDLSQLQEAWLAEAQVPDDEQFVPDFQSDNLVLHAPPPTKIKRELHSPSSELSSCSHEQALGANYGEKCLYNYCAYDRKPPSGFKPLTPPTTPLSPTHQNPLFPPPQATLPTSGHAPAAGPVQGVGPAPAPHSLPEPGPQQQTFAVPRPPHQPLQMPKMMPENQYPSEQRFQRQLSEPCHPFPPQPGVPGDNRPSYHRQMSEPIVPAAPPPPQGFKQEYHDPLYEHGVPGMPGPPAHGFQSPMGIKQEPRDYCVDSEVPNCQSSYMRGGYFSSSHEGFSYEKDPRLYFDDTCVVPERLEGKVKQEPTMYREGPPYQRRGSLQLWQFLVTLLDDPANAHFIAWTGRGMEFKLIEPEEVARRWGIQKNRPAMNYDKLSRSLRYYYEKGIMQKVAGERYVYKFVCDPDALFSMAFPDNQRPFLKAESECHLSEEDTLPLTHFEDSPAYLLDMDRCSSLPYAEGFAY
Sequence of ETV1 (P50549 whole entry): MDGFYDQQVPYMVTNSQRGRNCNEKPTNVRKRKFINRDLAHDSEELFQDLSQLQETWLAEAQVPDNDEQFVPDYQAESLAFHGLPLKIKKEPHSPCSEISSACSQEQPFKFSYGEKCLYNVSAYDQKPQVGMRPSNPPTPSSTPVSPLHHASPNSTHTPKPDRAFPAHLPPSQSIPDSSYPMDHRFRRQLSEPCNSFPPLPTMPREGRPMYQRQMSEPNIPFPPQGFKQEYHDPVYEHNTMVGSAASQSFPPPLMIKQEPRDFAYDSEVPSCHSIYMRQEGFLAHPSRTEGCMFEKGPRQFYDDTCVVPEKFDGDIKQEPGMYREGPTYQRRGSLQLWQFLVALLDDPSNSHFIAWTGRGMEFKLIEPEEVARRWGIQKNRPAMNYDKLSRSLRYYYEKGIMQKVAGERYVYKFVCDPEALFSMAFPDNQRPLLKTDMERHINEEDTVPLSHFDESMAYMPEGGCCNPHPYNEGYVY
Sequence of ELF1 (P32519 whole entry): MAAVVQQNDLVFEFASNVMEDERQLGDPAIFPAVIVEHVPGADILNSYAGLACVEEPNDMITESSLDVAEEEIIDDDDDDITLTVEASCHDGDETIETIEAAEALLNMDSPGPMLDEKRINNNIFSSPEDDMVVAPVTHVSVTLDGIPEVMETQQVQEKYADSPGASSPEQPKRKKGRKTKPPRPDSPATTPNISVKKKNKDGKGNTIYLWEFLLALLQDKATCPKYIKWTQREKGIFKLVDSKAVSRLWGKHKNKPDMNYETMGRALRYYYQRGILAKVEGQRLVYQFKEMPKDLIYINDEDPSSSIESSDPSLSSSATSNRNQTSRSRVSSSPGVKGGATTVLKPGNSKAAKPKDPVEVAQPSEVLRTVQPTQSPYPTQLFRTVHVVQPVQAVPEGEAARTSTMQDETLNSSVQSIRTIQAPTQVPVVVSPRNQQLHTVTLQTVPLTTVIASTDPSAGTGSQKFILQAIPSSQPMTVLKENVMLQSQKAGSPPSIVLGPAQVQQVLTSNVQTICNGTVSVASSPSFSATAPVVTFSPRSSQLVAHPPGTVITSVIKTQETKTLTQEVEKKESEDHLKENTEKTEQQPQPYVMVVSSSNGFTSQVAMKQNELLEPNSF
Sequence of ELF4 (Q99607 whole entry): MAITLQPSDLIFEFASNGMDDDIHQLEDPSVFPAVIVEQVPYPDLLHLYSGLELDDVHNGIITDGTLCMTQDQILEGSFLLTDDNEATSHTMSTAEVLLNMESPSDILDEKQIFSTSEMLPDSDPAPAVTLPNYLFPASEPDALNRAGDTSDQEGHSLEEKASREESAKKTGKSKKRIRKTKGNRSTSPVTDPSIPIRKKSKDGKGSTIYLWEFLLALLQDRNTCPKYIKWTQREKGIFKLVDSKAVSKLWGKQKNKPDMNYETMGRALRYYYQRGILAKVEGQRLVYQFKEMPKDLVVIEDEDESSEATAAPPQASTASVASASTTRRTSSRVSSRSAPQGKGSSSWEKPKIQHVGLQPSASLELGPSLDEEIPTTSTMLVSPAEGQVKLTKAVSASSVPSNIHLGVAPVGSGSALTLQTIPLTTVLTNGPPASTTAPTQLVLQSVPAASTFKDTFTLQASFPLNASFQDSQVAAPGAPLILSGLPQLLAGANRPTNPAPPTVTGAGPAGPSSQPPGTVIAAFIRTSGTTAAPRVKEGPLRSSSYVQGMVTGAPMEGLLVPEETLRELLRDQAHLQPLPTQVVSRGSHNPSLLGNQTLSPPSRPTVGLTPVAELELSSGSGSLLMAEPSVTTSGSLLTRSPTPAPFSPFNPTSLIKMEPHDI

AACAAG
binding signal (FLI1): 1.08 fold enrichment (6-mer frequency, TF over GST control) | binding signal (ELK1): 1.08 fold enrichment (6-mer frequency, TF over GST control) | binding signal (GABPA): 1.15 fold enrichment (6-mer frequency, TF over GST control) | binding signal (ERG): 1.14 fold enrichment (6-mer frequency, TF over GST control) | binding signal (ELF1): 1.13 fold enrichment (6-mer frequency, TF over GST control) | binding signal (EHF): 1.17 fold enrichment (6-mer frequency, TF over GST control) | binding signal (SPI1): 1.04 fold enrichment (6-mer frequency, TF over GST control) | binding signal (SPIB): 1.06 fold enrichment (6-mer frequency, TF over GST control) | binding signal (ELK3): 1.22 fold enrichment (6-mer frequency, TF over GST control) | binding signal (FEV): 1.03 fold enrichment (6-mer frequency, TF over GST control) | binding signal (ETV5): 1.14 fold enrichment (6-mer frequency, TF over GST control) | binding signal (HSF1): 1.03 fold enrichment (6-mer frequency, TF over GST control) | binding signal (SPIC): 1.15 fold enrichment (6-mer frequency, TF over GST control) | binding signal (ELF4): 1.17 fold enrichment (6-mer frequency, TF over GST control) | binding signal (ELK4): 1.01 fold enrichment (6-mer frequency, TF over GST control) | binding signal (ETV2): 1 fold enrichment (6-mer frequency, TF over GST control) | binding signal (ELF3): 1.26 fold enrichment (6-mer frequency, TF over GST control) | binding signal (ETV1): 1.13 fold enrichment (6-mer frequency, TF over GST control)
